Source: PubChem BioAssay (National Center for Advancing Translational Sciences (NCATS))
Rows were chosen to be rich in hits. Some 8.8% of all compounds tested hit in one or more screens of this group.
IL-1B inflam inh – qHTS for Inhibitors of Inflammasome Signaling: IL-1-beta AlphaLISA Primary Screen; THP-1 LPS/ATP IL-1B secretion, AlphaLISA, 16 h; active compounds read low; activity change, % at 57.5 µM; actives 4.7% (n = 360,000); AID 743279, 2014; in the data active = activity change below about -50%; inconclusive = mostly about -30% to -49%
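Secreted IL-1B measured by AlphaLISA bead assay after 16 h compound exposure of THP-1 cells; compounds (final up to 57.5 uM) added 1 h before LPS (250 ng/mL) and ATP (1.25 mM) stimulation; lower signal means less secretion.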
HT1080 IDH1KD tx – qHTS for induction of synthetic lethality in tumor cells producing 2HG: qHTS for the HT-1080-IDH1KD cell line | HT-1080 IDH1 knockdown viability, ATP luminescence, 48 h | Potency, µM (top dose mostly 46.1 µM), actives largely listed as cytotoxic | actives 2% (n = 360,000) | AID 686971, 2013
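Cytotoxicity counter-line: IDH1KD HT-1080, 48 h, CellTiter-Glo. Curves classed by r2, magnitude and activity.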
KB-V1 MDR tox – qHTS assay for MDR1-selective chemotherapeutics: Primary screen using the drug-selected MDR subline cells KB-V1 | KB-V1 MDR cells viability, CellTiter-Glo, 72 h | Potency, µM (titrated, usually from 46.1 µM), usual class: cytotoxic | actives 3.4% (n = 400,000) | AID 1347076, 2019; note: nearly all actives have a fitted effect of over 60% in size
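Drug-selected KB-V1 cells, grown in DMEM lacking phenol red with 10% FBS, receive compound titrations; after three days at 37 degrees C, surviving cell ATP is quantified by CellTiter-Glo luminescence and responses normalized and curve-fitted.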
KB-3-1 tox – qHTS assay for MDR1-selective chemotherapeutics: Primary screen using the parental adenocarcinoma cell KB-3-1; KB-3-1 viability, CellTiter-Glo ATP luminescence, 72 h; actives 1.4% (n = 400,000); Potency, µM (top dose mostly 46.1 µM), hits mostly cytotoxic; note: nearly all actives have a fitted effect of over 60% in size
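Screening of KB-3-1 cells (DMEM, 10% FBS, phenol-red free) ran from lowest to highest compound concentration; after 72 h at 37 °C viability was read luminescently and curves fitted.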
HT1080-NT tox – qHTS for induction of synthetic lethality in tumor cells producing 2HG: qHTS for the HT-1080-NT fibrosarcoma cell line; HT-1080-NT fibrosarcoma viability, CellTiter-Glo ATP luminescence, 48 h; Potency, µM (series often up to 46.1 µM), usual class: cytotoxic; actives 1.6% (n = 360,000); AID 686970, 2013;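 note: NT is the 2HG producing partner of a matched IDH1 knockdown line; nearly all actives have a fitted effect of over 55% in size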
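Fibrosarcoma NT cells, 750 per well in 5% FBS RPMI, were exposed to compound for 48 hours. Viability: CellTiter-Glo luminescence.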
Hits are given with their value. Unless noted, calls come from the whole dose curve; as a rule, active = well fitted curve in the direction sought with a large enough effect; inconclusive = small, poorly fitted or top-dose-only effect, or another doubt; inactive = no such curve, though single readings can be large; an effect the other way counts as inactive or inconclusive.

Results for O=c1c2ccccc2nc(SCc2ccc([N+](=O)[O-])cc2)n1CCCO ?
IL-1B inflam inh: inactive; HT1080 IDH1KD tx: inconclusive; KB-V1 MDR tox: 2.9µM; KB-3-1 tox: inactive; HT1080-NT tox: inconclusive

How did CCCCC(=O)Nc1ccccc1C(=O)OCC(=O)c1ccc2c(c1)OCCO2 do in these assays?
IL-1B inflam inh: inactive; HT1080 IDH1KD tx: inactive; KB-V1 MDR tox: inconclusive; KB-3-1 tox: inconclusive; HT1080-NT tox: inactive

What do the screens show for `COc1ccc(S(=O)(=O)N2c3ccccc3OCC2c2ccccc2)cc1` (stereo not drawn)?
IL-1B inflam inh: inactive; HT1080 IDH1KD tx: inconclusive; KB-V1 MDR tox: 5.8µM; KB-3-1 tox: 8.2µM; HT1080-NT tox: inconclusive

What do the screens show for `N#C/C(=C\c1ccc([N+](=O)[O-])o1)C(=O)Nc1ccc(F)cc1`?
IL-1B inflam inh: -90.0; HT1080 IDH1KD tx: inconclusive; KB-V1 MDR tox: inactive; KB-3-1 tox: inactive; HT1080-NT tox: inconclusive

What do the screens show for `COc1ccccc1-c1c(C)nn2c(N3CCC(C(N)=O)CC3)cc(C)nc12`?
IL-1B inflam inh: inactive; HT1080 IDH1KD tx: inactive; KB-V1 MDR tox: inactive; KB-3-1 tox: inconclusive; HT1080-NT tox: inactive

Results for CNC(=O)CSCc1cnn(-c2ccccc2)c1-n1cccc1 ?
IL-1B inflam inh: inactive; HT1080 IDH1KD tx: inactive; KB-V1 MDR tox: 16µM; KB-3-1 tox: inactive; HT1080-NT tox: inactive

Results for CCC(=O)NCCc1nc2cc(NC(=O)c3ccc(F)cc3)ccc2n1C ?
IL-1B inflam inh: inactive; HT1080 IDH1KD tx: inactive; KB-V1 MDR tox: inconclusive; KB-3-1 tox: inactive; HT1080-NT tox: inactive

What do the screens show for `Clc1nc(NCc2ccco2)c2ccccc2n1`?
KB-V1 MDR tox: inactive; KB-3-1 tox: inactive

Results for CCOC(=O)c1[nH]c(C)c(CCC(=O)N2CCN(c3cccc(C)c3C)CC2)c1C ?
KB-V1 MDR tox: inactive; KB-3-1 tox: inconclusive

Results for Cc1nn(C(C)C(=O)NCc2ccccc2F)c(=O)c2nn(-c3ccccc3)c(C)c12 (stereo not drawn) ?
IL-1B inflam inh: inactive; HT1080 IDH1KD tx: inactive; KB-V1 MDR tox: inactive; KB-3-1 tox: inactive; HT1080-NT tox: inactive

How did c1ccc2nc(-c3cc4ccccc4s3)ccc2c1 do in these assays?
KB-V1 MDR tox: inactive; KB-3-1 tox: inactive

Results for CNC(=O)c1ccc(N(Cc2ccccc2C)S(C)(=O)=O)cc1 ?
IL-1B inflam inh: inactive; HT1080 IDH1KD tx: inactive; KB-V1 MDR tox: inconclusive; KB-3-1 tox: inactive; HT1080-NT tox: inactive

What do the screens show for `O=C(C[n+]1cc(Br)cc2ccccc21)c1ccc(Cl)cc1`?
IL-1B inflam inh: inactive; HT1080 IDH1KD tx: inconclusive; KB-V1 MDR tox: inactive; KB-3-1 tox: inconclusive; HT1080-NT tox: inactive

How did Cc1cc(=O)[nH]c(SCc2ccc(Cl)cc2Cl)n1 do in these assays?
IL-1B inflam inh: inactive; HT1080 IDH1KD tx: inactive; KB-V1 MDR tox: inactive; KB-3-1 tox: inactive; HT1080-NT tox: inactive

Results for Cc1cc(/C=N/n2cnnc2)c(C)n1-c1ccccc1 ?
IL-1B inflam inh: inactive; HT1080 IDH1KD tx: inactive; KB-V1 MDR tox: 5.8µM; KB-3-1 tox: 3.26µM; HT1080-NT tox: inactive

How did CCc1nnc(NS(=O)(=O)c2ccc(NC(=S)NC(=O)/C=C/c3ccccc3)cc2)s1 do in these assays?
IL-1B inflam inh: inactive; HT1080 IDH1KD tx: inactive; KB-V1 MDR tox: inconclusive; KB-3-1 tox: inactive; HT1080-NT tox: inactive

What do the screens show for `CCc1sc(Nc2cccc(Cl)c2C)nc1-c1cc2cccc(OC)c2oc1=O`?
KB-V1 MDR tox: inactive; KB-3-1 tox: inactive

How did N#C/C(=C/c1ccc2c(c1)OCO2)C(=O)NCCc1c[nH]c2ccccc12 do in these assays?
IL-1B inflam inh: inactive; HT1080 IDH1KD tx: inconclusive; KB-V1 MDR tox: 15µM; KB-3-1 tox: inactive; HT1080-NT tox: inconclusive

Results for O=c1c2[nH]c3ccccc3c2ncn1C1CCCCC1 ?
IL-1B inflam inh: inconclusive; HT1080 IDH1KD tx: inactive; KB-V1 MDR tox: inactive; KB-3-1 tox: inactive; HT1080-NT tox: inactive

What do the screens show for `Cc1ccc2cc(C)c3nnc(SCC(=O)Nc4nc5c(s4)CCCC5)n3c2c1C`?
IL-1B inflam inh: inactive; HT1080 IDH1KD tx: inactive; KB-V1 MDR tox: 18µM; KB-3-1 tox: inactive; HT1080-NT tox: inconclusive

What do the screens show for `COc1ccc(C(=O)CSc2nnc(-c3cccnc3)n2Cc2ccco2)cc1`?
IL-1B inflam inh: inconclusive; HT1080 IDH1KD tx: inactive; KB-V1 MDR tox: inactive; KB-3-1 tox: inactive; HT1080-NT tox: inactive

How did COc1ccc(/C=N/NC(=O)c2[nH]c3ccc(Br)cc3c2-c2ccccc2)cc1 do in these assays?
IL-1B inflam inh: inactive; HT1080 IDH1KD tx: 0.0052µM; KB-V1 MDR tox: 1µM; KB-3-1 tox: 0.82µM; HT1080-NT tox: 0.037µM

Results for O=C(O)Cc1ccc(NC(=O)Cc2ccc3ccccc3c2)cc1 ?
IL-1B inflam inh: inactive; HT1080 IDH1KD tx: inactive; KB-V1 MDR tox: inconclusive; KB-3-1 tox: inactive; HT1080-NT tox: inactive

How did CCN1CCN(S(=O)(=O)c2ccc(Cl)c(C(=O)Nc3ccccc3N3CCCCC3)c2)CC1 do in these assays?
IL-1B inflam inh: -73; HT1080 IDH1KD tx: inconclusive; KB-V1 MDR tox: inactive; KB-3-1 tox: inconclusive; HT1080-NT tox: inconclusive

What do the screens show for `Cc1cc(C)cc(NC(=O)c2ccc3c(O)c(S(=O)(=O)c4ccccc4)c(=O)[nH]c3c2)c1`?
KB-V1 MDR tox: inactive; KB-3-1 tox: inactive

How did O=C(Nc1cccc(F)c1)c1cc(S(=O)(=O)NCCC2=CCCCC2)ccc1F do in these assays?
IL-1B inflam inh: -61; HT1080 IDH1KD tx: inconclusive; KB-V1 MDR tox: inactive; KB-3-1 tox: inconclusive; HT1080-NT tox: inconclusive

What do the screens show for `Cc1cccc(-c2nnc(-c3cccc(NC(=O)Cc4cccs4)c3)o2)c1`?
IL-1B inflam inh: inconclusive; HT1080 IDH1KD tx: inconclusive; KB-V1 MDR tox: 21µM; KB-3-1 tox: inactive; HT1080-NT tox: inconclusive

Results for CCOC(=O)N1CCC(NC(=O)c2c(C)nn(-c3ccc(C)cc3)c2-n2cccc2)CC1 ?
KB-V1 MDR tox: 7.3µM; KB-3-1 tox: inconclusive

Results for CCOC(=O)c1c(C)n(C)c2ccc(OCC(N)=O)cc12 ?
IL-1B inflam inh: inactive; HT1080 IDH1KD tx: inactive; KB-V1 MDR tox: inconclusive; KB-3-1 tox: inactive; HT1080-NT tox: inactive

How did CCNC(=S)N/N=C/c1cc(C)n(-c2ccc(Cl)cc2)c1C do in these assays?
IL-1B inflam inh: inconclusive; HT1080 IDH1KD tx: inactive; KB-V1 MDR tox: 12µM; KB-3-1 tox: inconclusive; HT1080-NT tox: inactive
